In the supplement of paper PMC11001985:

compound: C#CCNC(=O)CCSSCCC(=O)NCCc1ccc(C=O)c(C=O)c1; test: lysine labeling ratio R10:1 (500 µM / 50 µM probe), SILAC-ABPP in living cells; higher = lower intrinsic lysine reactivity toward the probe, active = 2 or less; conditions: HeLa; probe concentrations 500 vs 50 µM
Outline: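 In PBS at room temperature, living HeLa cells grown with SILAC light or heavy labels were treated with 50 µM or 500 µM of an alkyne-tagged, disulfide-linked lysine probe, with label swaps in both directions. Analysis was by LC-MS/MS on a TIMS-TOF Pro after click to biotin-azide, neutravidin capture and DTT release. For each lysine, R is the median across forward and reverse replicates of the filtered median high-probe/low-probe MS1 peptide ratio, capped at 20.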

Chain of UniProt Q13813 (Q13813 whole entry): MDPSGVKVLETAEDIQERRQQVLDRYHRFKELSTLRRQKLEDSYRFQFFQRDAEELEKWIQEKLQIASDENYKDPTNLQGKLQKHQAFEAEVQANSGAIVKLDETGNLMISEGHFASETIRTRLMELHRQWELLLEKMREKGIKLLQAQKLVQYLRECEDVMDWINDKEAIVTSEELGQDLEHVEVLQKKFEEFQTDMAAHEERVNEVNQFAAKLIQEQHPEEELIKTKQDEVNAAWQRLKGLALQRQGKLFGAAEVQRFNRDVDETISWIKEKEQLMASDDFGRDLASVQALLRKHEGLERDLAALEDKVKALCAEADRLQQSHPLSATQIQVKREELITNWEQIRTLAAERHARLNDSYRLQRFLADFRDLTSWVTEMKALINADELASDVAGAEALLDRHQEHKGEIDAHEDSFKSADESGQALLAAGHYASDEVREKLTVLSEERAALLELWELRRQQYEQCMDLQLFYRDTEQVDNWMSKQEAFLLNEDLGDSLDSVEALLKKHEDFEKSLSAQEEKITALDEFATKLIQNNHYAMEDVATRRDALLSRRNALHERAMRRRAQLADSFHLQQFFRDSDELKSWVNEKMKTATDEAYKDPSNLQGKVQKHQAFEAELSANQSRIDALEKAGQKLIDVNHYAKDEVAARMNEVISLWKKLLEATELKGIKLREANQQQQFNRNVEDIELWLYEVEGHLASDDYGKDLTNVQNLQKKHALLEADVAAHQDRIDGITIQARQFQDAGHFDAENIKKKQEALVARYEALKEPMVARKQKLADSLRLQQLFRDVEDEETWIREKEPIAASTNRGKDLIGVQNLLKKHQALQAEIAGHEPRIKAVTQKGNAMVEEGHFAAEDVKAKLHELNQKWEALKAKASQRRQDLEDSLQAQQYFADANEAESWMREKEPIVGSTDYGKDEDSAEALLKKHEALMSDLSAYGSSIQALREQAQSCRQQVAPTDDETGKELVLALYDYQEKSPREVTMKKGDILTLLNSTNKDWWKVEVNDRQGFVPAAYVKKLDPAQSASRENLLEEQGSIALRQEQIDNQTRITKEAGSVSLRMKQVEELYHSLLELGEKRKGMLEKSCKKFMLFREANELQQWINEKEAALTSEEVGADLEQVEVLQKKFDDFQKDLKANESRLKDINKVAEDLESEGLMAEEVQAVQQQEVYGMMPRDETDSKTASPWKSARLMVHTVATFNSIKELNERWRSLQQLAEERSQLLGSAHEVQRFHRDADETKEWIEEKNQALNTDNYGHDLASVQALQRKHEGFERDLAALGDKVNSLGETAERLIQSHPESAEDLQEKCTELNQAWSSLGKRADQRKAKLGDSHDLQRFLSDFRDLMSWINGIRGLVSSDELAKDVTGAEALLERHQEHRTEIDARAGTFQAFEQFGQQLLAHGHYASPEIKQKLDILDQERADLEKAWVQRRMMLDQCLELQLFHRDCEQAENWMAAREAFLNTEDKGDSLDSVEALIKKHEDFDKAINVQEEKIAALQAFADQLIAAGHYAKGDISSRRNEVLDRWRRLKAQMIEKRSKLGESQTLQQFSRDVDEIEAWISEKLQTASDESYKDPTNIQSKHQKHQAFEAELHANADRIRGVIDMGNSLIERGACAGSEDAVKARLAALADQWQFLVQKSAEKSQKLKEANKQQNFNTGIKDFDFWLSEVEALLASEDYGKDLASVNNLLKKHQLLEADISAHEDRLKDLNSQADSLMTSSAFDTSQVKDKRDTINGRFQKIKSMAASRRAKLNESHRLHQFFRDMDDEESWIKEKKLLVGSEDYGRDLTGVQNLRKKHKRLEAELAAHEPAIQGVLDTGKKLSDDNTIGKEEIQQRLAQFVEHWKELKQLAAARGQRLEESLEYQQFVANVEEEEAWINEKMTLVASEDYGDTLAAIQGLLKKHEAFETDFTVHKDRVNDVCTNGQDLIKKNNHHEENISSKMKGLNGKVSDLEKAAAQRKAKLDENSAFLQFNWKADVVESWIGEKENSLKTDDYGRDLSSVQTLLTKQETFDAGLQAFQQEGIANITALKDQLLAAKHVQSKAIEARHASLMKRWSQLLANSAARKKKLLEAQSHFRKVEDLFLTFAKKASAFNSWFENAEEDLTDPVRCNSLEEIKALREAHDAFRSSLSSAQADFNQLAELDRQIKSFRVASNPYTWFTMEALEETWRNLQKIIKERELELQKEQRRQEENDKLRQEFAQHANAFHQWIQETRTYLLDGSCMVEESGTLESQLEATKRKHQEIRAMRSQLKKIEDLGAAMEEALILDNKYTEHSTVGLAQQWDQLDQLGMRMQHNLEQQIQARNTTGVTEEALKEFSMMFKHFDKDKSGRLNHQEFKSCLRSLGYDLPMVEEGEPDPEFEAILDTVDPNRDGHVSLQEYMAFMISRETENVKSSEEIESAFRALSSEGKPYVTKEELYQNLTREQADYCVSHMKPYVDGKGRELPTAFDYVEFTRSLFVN
Chain of UniProt Q9NX63 (Q9NX63 whole entry): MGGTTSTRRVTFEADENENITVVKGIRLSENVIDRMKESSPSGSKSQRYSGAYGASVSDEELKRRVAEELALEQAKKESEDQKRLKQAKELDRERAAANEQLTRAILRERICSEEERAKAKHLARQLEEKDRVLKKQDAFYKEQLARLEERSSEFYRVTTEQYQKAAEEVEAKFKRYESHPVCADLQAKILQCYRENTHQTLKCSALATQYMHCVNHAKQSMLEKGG
Chain of UniProt P23229 (P23229 whole entry): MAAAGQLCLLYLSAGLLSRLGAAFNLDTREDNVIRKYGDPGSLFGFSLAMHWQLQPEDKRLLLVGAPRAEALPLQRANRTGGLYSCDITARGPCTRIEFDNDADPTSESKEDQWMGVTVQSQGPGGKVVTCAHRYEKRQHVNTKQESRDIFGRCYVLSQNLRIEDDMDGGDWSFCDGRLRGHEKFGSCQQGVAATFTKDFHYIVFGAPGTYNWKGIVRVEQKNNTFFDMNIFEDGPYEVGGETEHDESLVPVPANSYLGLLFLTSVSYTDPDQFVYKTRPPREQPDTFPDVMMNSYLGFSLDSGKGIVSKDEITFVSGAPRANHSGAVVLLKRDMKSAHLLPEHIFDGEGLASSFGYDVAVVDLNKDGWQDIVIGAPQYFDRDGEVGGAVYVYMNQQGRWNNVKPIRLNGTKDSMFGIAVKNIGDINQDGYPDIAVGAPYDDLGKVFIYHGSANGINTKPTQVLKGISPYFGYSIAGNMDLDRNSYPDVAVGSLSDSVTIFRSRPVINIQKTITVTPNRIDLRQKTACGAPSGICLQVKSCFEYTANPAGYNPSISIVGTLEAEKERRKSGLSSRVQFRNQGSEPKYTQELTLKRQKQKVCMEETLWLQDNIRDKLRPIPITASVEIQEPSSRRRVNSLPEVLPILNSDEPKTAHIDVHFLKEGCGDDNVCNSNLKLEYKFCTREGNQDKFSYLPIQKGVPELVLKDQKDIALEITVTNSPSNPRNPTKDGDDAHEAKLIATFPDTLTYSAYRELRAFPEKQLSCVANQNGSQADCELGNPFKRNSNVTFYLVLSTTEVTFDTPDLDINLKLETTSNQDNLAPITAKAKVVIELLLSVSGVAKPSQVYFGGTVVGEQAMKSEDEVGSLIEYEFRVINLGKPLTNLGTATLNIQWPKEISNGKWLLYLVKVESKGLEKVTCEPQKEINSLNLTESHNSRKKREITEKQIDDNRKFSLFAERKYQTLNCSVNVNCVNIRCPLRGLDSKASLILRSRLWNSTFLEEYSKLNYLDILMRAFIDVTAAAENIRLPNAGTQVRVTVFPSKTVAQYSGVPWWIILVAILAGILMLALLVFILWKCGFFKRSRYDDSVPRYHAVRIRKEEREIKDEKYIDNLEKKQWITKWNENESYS
Chain of UniProt O00560 (O00560 whole entry): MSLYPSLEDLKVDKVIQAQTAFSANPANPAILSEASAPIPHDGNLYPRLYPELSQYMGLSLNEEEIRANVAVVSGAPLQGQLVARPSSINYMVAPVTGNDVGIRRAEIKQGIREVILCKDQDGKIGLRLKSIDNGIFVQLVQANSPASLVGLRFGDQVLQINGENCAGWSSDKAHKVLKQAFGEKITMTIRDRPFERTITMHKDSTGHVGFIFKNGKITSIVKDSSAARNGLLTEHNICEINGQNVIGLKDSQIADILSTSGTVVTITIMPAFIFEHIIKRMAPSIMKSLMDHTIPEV
Chain of UniProt P34897 (P34897 whole entry): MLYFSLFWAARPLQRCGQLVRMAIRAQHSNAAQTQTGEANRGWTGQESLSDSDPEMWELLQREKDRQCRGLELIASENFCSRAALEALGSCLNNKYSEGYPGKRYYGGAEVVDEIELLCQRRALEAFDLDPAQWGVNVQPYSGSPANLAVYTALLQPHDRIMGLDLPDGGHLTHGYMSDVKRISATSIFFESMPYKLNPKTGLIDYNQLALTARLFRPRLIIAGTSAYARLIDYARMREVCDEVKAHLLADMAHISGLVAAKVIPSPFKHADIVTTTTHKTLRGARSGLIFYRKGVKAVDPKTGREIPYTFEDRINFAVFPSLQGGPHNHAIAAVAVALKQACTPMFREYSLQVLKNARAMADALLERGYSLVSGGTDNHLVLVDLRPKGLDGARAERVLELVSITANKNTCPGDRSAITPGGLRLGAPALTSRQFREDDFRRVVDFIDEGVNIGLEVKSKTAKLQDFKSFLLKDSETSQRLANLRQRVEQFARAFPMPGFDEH
Chain of UniProt P62937 (P62937 whole entry, looked up): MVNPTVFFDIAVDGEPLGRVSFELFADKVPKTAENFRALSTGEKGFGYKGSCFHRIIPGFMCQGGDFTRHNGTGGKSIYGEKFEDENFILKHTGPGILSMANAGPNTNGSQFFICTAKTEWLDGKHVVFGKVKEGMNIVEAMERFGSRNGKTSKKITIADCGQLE
Chain of UniProt Q8WXX5 (Q8WXX5 whole entry): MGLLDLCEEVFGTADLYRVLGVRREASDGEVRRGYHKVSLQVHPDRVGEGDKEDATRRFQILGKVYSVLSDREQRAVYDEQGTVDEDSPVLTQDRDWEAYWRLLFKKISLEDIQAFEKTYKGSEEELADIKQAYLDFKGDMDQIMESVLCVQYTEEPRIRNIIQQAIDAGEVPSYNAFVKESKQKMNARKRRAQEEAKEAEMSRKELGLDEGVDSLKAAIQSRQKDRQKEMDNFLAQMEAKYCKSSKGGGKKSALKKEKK

Lysine labeling ratio R10:1, active:
SPTAN1 (lysine site: K1784) (UniProt Q13813) 1.22
MET (lysine site: K725) (UniProt P08581) 0.656
CHCHD3 (lysine site: K45) (UniProt Q9NX63) 1.56
IGF1R (lysine site: K221) (UniProt P08069) 1.51
SPTAN1 (lysine site: K1546) (UniProt Q13813) 0.8
TNPO1 (lysine site: K889) (UniProt Q92973) 1.09
MSN (lysine site: K458) (UniProt P26038) 1.55
RPS19 (lysine site: K144) (UniProt P39019) 1.75
CD109 (lysine site: K86) (UniProt Q6YHK3) 1.68
PPL (lysine site: K1339) (UniProt O60437) 1.34
LRP1 (lysine site: K806) (UniProt Q07954) 1.57
ACTN4 (lysine site: K535) (UniProt O43707) 1.05
SPTAN1 (lysine site: K1543) (UniProt Q13813) 1.58
ANPEP (lysine site: K836) (UniProt P15144) 0.79
SYNE2 (lysine site: K1618) (UniProt Q8WXH0) 1.41
HSPA5 (lysine site: K382) (UniProt P11021) 1.18

Lysine labeling ratio R10:1, inactive:
UniProt P55072 (lysine site: K148) 5.57
UniProt Q15149 (lysine site: K2078) 2.58
SHMT2 (lysine site: K409) (UniProt P34897) 2.98
CD58 (lysine site: K60) (UniProt P19256) 6.36
UniProt Q9UKX5 (lysine site: K150) 2.51
FRAS1 (lysine site: K549) (UniProt Q86XX4) 4.59
GPC1 (lysine site: K363) (UniProt P35052) 7.78
UniProt P46781 (lysine site: K52) 2.39
RPS19 (lysine site: K122) (UniProt P39019) 4.72
UniProt P08727 (lysine site: K398) 2.38
ITGA1 (lysine site: K711) (UniProt P56199) 3.16
UniProt P61160 (lysine site: K381) 2.7
PPIA (lysine site: K49) (UniProt P62937) 3.03
UniProt Q9Y653 (lysine site: K107) 2.31
UniProt P25705 (lysine site: K261) 2.94
HSPE1 (lysine site: K8) (UniProt P61604) 4.22
FLNB (lysine site: K1584) (UniProt O75369) 3.06
DNAJC9 (lysine site: K198) (UniProt Q8WXX5) 2.94
UniProt P61978 (lysine site: K405) 6.82
CADM1 (lysine site: K93) (UniProt Q9BY67) 4.95
VAT1 (lysine site: K391) (UniProt Q99536) 2.03
SDCBP (lysine site: K109) (UniProt O00560) 5.45
ITGA6 (lysine site: K569) (UniProt P23229) 2.54
SERPINH1 (lysine site: K190) (UniProt P50454) 2.12
